# Measured values reported in paper PMC7862700, “An all-to-all approach to the identification of sequence-specific readers for epigenetic DNA modifications on cytosine”.
# What was measured:
# Test in all cases: DAPPL (digital affinity profiling via proximity ligation, sequencing); 10 mM Tris-HCl pH 7.5, 50 mM NaCl, 1 mM DTT, 4% glycerol, room temperature, 30 min; GST-TFs on glutathione beads, 16-mer random dsDNA library, 0.1% formaldehyde crosslink after washing; high values mean tight binding
# FLI1 = biological target: T1, FLI1 (Homo sapiens, UniProt Q01543 1-452); conditions: protein: recombinant; tags: N-terminal GST; dsDNA, one strand shown
# T1 sequence: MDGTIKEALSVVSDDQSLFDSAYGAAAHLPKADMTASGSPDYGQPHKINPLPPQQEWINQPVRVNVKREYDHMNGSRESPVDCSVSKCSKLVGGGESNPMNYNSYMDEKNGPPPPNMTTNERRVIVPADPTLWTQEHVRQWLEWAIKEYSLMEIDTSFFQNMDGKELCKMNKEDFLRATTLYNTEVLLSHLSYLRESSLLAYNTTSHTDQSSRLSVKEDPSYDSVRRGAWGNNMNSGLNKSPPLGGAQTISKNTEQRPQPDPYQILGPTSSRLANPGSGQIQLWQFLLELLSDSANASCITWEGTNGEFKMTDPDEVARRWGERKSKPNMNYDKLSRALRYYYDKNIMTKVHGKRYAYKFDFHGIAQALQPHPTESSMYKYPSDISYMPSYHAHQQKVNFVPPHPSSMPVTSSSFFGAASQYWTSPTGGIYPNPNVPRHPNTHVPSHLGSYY
# How it was run: (§1)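 Beads coated with glutathione captured GST-fused human transcription factors that had been expressed in yeast, and the factors were then given DNA barcodes and pooled with a tag-only sample. The pools were incubated with 200 nmole of a random double-stranded 16-mer DNA library in Tris/NaCl/DTT/glycerol buffer for 30 min at room temperature, washed, crosslinked with 0.1% formaldehyde and proximity-ligated with BsaI/T4 ligase at 37 °C for 1 h. PCR amplification and Illumina NextSeq500 sequencing came last. Binding signal is each hexamer's read frequency for a factor divided by its frequency for the tag-only sample.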
# ELK1 = biological target: T2, ELK1 (Homo sapiens, UniProt P19419 1-428); conditions: protein: recombinant; tags: N-terminal GST; dsDNA, one strand shown
# T2 sequence: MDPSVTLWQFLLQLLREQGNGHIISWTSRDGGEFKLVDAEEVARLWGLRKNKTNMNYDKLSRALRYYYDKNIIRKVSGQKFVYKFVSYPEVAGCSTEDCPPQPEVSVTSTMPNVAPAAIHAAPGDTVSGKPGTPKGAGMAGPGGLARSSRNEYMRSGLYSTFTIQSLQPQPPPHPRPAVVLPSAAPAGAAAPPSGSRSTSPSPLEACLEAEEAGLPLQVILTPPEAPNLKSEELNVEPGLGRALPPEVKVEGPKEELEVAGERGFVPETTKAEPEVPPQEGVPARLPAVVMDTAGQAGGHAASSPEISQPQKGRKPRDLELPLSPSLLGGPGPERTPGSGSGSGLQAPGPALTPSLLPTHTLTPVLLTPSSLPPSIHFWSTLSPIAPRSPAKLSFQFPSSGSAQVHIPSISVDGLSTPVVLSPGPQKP
# How it was run: as §1
# GABPA = biological target: T3, GABPA (Homo sapiens, UniProt Q06546 1-454); conditions: protein: recombinant; tags: N-terminal GST; dsDNA, one strand shown
# T3 sequence: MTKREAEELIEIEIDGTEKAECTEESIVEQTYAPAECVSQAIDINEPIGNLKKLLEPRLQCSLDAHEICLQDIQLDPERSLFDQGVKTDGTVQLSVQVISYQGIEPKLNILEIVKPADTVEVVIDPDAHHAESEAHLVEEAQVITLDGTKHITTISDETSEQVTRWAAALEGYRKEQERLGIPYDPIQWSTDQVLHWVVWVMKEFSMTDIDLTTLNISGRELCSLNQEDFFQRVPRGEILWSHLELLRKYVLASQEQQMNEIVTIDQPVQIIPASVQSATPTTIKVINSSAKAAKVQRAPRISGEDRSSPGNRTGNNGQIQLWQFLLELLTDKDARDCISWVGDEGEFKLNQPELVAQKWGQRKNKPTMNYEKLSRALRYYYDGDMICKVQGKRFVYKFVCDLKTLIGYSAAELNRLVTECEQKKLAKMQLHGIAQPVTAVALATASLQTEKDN
# How it was run: as §1
# ERG = biological target: T4, ERG (Homo sapiens, UniProt P11308 1-479); conditions: protein: recombinant; tags: N-terminal GST; dsDNA, one strand shown
# T4 sequence: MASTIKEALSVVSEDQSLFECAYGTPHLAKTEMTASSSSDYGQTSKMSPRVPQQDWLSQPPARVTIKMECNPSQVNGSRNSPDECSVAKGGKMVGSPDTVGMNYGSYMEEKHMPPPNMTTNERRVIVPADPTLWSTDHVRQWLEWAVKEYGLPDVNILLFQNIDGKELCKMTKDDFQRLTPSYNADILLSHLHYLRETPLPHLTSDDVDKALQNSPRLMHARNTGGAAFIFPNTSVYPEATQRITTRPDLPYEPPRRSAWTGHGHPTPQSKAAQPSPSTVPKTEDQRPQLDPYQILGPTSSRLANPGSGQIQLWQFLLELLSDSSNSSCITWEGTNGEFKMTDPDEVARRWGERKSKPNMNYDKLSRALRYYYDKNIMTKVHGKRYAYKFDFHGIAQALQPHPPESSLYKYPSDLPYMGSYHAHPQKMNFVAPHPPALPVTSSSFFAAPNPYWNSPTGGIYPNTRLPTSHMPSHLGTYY
# How it was run: as §1
# ELF1 = ELF1 (Homo sapiens, UniProt P32519 1-619); conditions: protein: recombinant; tags: N-terminal GST; dsDNA, one strand shown
# Chain of ELF1 (P32519 whole entry): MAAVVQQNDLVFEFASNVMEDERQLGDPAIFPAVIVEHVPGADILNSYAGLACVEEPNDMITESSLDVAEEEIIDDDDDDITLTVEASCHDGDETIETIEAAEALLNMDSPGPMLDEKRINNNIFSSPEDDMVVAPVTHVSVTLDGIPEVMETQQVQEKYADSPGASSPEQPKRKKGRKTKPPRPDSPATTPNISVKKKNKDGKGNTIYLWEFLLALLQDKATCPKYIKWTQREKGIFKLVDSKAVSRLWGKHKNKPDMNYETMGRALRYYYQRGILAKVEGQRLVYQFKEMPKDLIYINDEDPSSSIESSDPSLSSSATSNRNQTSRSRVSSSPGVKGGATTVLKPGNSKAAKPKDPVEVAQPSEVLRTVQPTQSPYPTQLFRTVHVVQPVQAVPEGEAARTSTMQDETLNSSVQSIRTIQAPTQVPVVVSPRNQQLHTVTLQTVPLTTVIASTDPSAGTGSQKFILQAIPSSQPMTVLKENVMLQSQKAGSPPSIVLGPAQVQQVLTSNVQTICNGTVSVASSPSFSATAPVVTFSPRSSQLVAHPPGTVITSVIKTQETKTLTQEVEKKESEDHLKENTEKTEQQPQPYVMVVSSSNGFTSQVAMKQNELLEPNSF
# How it was run: as §1
# EHF = biological target: T5, EHF (Homo sapiens, UniProt Q9NZC4 1-300); conditions: protein: recombinant; tags: N-terminal GST; dsDNA, one strand shown
# T5 sequence: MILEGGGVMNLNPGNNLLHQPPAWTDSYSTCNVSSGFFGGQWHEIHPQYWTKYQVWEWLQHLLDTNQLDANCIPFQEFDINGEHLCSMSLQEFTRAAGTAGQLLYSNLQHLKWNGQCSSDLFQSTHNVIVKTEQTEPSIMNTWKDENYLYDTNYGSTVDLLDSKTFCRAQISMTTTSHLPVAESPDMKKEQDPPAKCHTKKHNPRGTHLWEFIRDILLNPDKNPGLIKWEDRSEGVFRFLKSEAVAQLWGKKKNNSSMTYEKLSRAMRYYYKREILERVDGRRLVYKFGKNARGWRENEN
# How it was run: as §1
# SPI1 = SPI1 (Homo sapiens, UniProt P17947 1-270); conditions: protein: recombinant; tags: N-terminal GST; dsDNA, one strand shown
# How it was run: as §1
# SPIB = SPIB (Homo sapiens, UniProt Q01892 1-262); conditions: protein: recombinant; tags: N-terminal GST; dsDNA, one strand shown
# Chain of SPIB (Q01892 whole entry): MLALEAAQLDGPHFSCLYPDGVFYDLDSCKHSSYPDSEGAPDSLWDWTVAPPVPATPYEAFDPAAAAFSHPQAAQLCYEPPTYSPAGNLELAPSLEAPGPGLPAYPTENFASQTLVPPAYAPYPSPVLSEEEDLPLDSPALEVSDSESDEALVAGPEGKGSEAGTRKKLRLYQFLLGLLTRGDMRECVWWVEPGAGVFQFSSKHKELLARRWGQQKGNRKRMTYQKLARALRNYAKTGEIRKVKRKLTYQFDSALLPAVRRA
# How it was run: as §1
# ELK3 = biological target: T6, ELK3 (Homo sapiens, UniProt P41970 1-407); conditions: protein: recombinant; tags: N-terminal GST; dsDNA, one strand shown
# T6 sequence: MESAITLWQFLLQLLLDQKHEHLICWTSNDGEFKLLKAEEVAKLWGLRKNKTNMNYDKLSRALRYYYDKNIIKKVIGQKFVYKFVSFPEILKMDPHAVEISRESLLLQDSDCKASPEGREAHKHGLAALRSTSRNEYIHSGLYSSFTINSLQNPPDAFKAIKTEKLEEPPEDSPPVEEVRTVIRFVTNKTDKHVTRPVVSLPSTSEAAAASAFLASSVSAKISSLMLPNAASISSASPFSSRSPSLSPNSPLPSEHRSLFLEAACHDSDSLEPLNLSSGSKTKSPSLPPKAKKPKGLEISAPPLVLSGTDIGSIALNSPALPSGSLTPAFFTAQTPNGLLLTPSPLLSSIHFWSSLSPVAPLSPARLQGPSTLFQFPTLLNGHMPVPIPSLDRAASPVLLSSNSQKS
# How it was run: as §1
# FEV = biological target: T7, FEV (Homo sapiens, UniProt Q99581 1-238); conditions: protein: recombinant; tags: N-terminal GST; dsDNA, one strand shown
# T7 sequence: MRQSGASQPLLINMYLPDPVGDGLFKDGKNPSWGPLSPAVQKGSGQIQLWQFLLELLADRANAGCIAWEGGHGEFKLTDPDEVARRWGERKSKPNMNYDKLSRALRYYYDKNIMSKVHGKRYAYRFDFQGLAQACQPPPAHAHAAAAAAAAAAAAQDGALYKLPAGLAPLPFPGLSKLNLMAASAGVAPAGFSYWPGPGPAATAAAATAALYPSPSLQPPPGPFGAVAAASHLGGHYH
# How it was run: as §1
# ETV5 = ETV5 (Homo sapiens, UniProt P41161 1-510); conditions: protein: recombinant; tags: N-terminal GST; dsDNA, one strand shown
# Chain of ETV5 (P41161 whole entry): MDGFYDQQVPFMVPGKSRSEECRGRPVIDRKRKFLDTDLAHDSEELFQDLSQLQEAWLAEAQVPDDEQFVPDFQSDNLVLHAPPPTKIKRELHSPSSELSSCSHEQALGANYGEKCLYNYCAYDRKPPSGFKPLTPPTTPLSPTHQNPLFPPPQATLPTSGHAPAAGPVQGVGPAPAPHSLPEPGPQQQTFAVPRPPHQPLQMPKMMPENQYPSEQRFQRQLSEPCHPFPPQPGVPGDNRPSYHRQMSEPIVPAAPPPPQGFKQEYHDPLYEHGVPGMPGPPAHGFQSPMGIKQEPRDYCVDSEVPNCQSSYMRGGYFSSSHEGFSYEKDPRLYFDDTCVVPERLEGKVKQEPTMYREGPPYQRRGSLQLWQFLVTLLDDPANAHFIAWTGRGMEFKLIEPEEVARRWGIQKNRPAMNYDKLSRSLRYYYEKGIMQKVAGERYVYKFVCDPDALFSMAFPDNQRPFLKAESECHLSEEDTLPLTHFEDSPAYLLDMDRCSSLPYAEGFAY
# How it was run: as §1
# HSF1 = HSF1 (Homo sapiens, UniProt Q00613 1-529); conditions: protein: recombinant; tags: N-terminal GST; chain copies: 3; dsDNA, one strand shown
# Chain of HSF1 (Q00613 whole entry): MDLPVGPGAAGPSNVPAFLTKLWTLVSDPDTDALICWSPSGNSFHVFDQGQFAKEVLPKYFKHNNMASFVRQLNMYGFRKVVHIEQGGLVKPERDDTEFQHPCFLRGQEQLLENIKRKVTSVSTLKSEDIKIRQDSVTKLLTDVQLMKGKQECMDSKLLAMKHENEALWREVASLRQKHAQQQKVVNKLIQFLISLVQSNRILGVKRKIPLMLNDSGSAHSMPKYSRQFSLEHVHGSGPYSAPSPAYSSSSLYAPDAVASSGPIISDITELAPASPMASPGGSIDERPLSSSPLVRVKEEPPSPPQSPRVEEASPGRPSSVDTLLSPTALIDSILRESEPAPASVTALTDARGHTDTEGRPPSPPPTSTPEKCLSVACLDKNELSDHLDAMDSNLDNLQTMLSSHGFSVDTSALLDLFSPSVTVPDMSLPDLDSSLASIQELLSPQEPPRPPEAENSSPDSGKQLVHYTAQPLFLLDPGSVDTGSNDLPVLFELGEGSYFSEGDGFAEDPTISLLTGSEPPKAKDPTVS
# How it was run: as §1
# SPIC = biological target: T8, SPIC (Homo sapiens, UniProt Q8N5J4 1-248); conditions: protein: recombinant; tags: N-terminal GST; dsDNA, one strand shown
# T8 sequence: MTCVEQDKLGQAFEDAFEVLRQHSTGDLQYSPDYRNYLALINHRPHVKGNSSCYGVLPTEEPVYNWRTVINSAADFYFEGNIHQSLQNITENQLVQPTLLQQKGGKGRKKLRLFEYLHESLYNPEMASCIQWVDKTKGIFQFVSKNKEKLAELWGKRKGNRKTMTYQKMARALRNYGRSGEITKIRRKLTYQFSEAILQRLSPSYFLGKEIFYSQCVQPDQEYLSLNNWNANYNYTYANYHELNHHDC
# How it was run: as §1
# ELF4 = ELF4 (Homo sapiens, UniProt Q99607 1-663); conditions: protein: recombinant; tags: N-terminal GST; dsDNA, one strand shown
# Chain of ELF4 (Q99607 whole entry): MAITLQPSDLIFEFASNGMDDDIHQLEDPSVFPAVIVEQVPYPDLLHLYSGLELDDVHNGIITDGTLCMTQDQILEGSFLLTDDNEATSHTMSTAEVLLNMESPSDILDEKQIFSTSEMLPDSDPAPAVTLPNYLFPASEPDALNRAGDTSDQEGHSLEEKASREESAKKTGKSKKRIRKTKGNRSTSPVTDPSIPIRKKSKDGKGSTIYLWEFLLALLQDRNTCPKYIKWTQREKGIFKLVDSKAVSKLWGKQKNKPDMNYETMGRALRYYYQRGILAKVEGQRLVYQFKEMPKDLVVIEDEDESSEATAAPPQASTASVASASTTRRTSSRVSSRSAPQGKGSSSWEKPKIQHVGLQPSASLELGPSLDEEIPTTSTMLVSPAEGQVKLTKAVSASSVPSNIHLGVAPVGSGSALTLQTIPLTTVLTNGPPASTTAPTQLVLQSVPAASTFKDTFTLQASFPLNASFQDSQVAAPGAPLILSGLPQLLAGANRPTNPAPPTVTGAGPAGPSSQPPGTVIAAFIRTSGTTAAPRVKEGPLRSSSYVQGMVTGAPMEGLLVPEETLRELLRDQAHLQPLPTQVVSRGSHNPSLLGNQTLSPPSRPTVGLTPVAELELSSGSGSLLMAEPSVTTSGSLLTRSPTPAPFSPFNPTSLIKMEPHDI
# How it was run: as §1
# ELK4 = biological target: T9, ELK4 (Homo sapiens, UniProt P28324-2 1-405); conditions: protein: recombinant; tags: N-terminal GST; dsDNA, one strand shown
# T9 sequence: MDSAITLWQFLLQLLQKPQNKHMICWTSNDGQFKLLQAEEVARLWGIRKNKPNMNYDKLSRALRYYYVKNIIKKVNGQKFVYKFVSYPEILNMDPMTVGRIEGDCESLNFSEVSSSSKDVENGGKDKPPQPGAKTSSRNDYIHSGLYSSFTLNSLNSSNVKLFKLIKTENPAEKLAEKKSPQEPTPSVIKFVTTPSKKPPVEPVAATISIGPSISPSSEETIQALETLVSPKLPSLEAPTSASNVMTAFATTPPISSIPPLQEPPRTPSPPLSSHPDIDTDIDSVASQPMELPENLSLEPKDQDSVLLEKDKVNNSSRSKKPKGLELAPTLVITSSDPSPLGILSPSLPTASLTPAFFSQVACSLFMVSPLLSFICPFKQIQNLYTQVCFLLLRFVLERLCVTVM
# How it was run: as §1
# ETV2 = biological target: T10, ETV2 (Homo sapiens, UniProt O00321 1-342); conditions: protein: recombinant; tags: N-terminal GST; dsDNA, one strand shown
# T10 sequence: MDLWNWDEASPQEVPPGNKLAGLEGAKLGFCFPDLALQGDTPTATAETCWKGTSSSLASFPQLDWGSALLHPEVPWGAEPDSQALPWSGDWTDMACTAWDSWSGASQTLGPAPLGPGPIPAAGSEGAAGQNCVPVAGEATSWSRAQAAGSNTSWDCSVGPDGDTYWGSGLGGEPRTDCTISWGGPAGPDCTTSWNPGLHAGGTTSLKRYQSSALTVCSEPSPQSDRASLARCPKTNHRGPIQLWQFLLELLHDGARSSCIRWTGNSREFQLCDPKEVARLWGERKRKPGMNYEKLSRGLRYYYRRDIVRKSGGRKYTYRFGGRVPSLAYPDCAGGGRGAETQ
# How it was run: as §1
# ELF3 = biological target: T11, ELF3 (Homo sapiens, UniProt P78545 1-371); conditions: protein: recombinant; tags: N-terminal GST; dsDNA, one strand shown
# T11 sequence: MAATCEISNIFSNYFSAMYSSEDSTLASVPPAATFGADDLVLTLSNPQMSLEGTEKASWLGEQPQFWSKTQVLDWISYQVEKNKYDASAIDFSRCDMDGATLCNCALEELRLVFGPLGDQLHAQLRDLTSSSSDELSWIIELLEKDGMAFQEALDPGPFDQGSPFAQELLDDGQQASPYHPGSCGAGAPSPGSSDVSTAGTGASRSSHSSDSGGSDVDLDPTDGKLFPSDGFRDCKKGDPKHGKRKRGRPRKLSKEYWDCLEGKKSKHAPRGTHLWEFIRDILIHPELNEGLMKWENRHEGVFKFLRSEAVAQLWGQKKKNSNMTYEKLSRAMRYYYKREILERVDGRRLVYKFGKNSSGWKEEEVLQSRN
# How it was run: as §1
# CRX = CRX (Homo sapiens, UniProt O43186 1-299); conditions: protein: recombinant; tags: N-terminal GST; dsDNA, one strand shown
# Chain of CRX (O43186 whole entry): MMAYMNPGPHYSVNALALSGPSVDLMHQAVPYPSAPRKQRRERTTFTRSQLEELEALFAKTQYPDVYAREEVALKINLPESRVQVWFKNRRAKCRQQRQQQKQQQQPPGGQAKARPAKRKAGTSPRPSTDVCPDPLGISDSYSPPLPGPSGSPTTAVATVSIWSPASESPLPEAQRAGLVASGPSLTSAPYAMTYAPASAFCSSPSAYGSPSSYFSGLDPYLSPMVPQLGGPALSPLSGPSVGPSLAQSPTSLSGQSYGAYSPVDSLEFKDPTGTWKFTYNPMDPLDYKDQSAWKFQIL
# How it was run: as §1
# ETV1 = ETV1 (Homo sapiens, UniProt P50549 1-477); conditions: protein: recombinant; tags: N-terminal GST; dsDNA, one strand shown
# Chain of ETV1 (P50549 whole entry): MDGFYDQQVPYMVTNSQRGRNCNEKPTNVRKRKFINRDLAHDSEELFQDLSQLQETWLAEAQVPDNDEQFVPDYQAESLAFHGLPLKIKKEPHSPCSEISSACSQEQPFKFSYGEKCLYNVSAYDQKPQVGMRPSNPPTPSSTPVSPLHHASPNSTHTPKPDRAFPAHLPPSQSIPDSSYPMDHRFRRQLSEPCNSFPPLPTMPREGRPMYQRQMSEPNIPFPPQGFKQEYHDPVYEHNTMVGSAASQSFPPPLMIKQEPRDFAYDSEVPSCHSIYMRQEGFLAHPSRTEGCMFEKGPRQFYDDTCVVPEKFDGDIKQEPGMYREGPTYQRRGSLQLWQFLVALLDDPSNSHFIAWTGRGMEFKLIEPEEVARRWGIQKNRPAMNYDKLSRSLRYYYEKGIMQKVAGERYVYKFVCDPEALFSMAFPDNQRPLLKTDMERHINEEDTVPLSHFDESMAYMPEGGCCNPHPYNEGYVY
# How it was run: as §1
sequence,measurement,setting,value
ATGCTC,binding signal,FLI1,"1.43 fold enrichment (6-mer frequency, TF over GST control)"
same,binding signal,ELK1,"1.31 fold enrichment (6-mer frequency, TF over GST control)"
same,binding signal,GABPA,"1.36 fold enrichment (6-mer frequency, TF over GST control)"
same,binding signal,ERG,"1.34 fold enrichment (6-mer frequency, TF over GST control)"
same,binding signal,ELF1,"1.36 fold enrichment (6-mer frequency, TF over GST control)"
same,binding signal,EHF,"1.34 fold enrichment (6-mer frequency, TF over GST control)"
same,binding signal,SPI1,"1.41 fold enrichment (6-mer frequency, TF over GST control)"
same,binding signal,SPIB,"1.35 fold enrichment (6-mer frequency, TF over GST control)"
same,binding signal,ELK3,"1.27 fold enrichment (6-mer frequency, TF over GST control)"
same,binding signal,FEV,"1.39 fold enrichment (6-mer frequency, TF over GST control)"
same,binding signal,ETV5,"1.41 fold enrichment (6-mer frequency, TF over GST control)"
same,binding signal,HSF1,"1.43 fold enrichment (6-mer frequency, TF over GST control)"
same,binding signal,SPIC,"1.47 fold enrichment (6-mer frequency, TF over GST control)"
same,binding signal,ELF4,"1.46 fold enrichment (6-mer frequency, TF over GST control)"
same,binding signal,ELK4,"1.32 fold enrichment (6-mer frequency, TF over GST control)"
same,binding signal,ETV2,"1.37 fold enrichment (6-mer frequency, TF over GST control)"
same,binding signal,ELF3,"1.47 fold enrichment (6-mer frequency, TF over GST control)"
same,binding signal,CRX,"1.38 fold enrichment (6-mer frequency, TF over GST control)"
same,binding signal,ETV1,"1.42 fold enrichment (6-mer frequency, TF over GST control)"
